Screening results from PubChem BioAssay.
The list is not random: actives were taken first. Their share in the collection is about 19%.
DT40 TDP1 no CPT – qHTS for Inhibitors of human tyrosyl-DNA phosphodiesterase 1 (TDP1): qHTS in cells in absence of CPT | DT40 Tdp1-/- hTDP1 cells, no CPT, ATP luminescence, 48 h | Potency, µM (top dose mostly 46.2 µM), most hits filed as inhibitors | hit rate 15% among 420,000; also: nearly all actives have a fitted effect of over 55% in size
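Compound effects on proliferation are scored in DT40 Tdp1-/-;hTDP1 cells in the absence of CPT. ATP levels (CellTiter-Glo luminescence) are recorded after a ≥48 hr, 37 °C incubation.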
TDP1 cell CPT – growth inhibition of DT40 Tdp1-/-;hTDP1 cells with camptothecin (screen for TDP1 inhibitors); hit rate 12% among 420,000; chicken DT40 Tdp1-/-;hTDP1 cells + 20 nM CPT, ATP luminescence, 48 h; Potency, µM (doses to about 46.2 µM), usual class: inhibitors; also: nearly all actives have a fitted effect of over 55% in size
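Chicken DT40 Tdp1-/- cells complemented with human TDP1, 400 cells/well, exposed to compounds plus 20 nM camptothecin for at least 48 h at 37 C; viability read as ATP content by CellTiter-Glo luminescence.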
TDP1 block – blocks human tyrosyl-DNA phosphodiesterase 1 | hit rate 0.28% among 350,000 | AID 485290 | recombinant TDP1, AlphaScreen DNA substrate cleavage | Potency, µM (doses to about 130 µM), actives largely listed as inhibitors; also: nearly all actives have a fitted effect of over 40% in size
Target sequence (Q9NUW8 whole entry, looked up): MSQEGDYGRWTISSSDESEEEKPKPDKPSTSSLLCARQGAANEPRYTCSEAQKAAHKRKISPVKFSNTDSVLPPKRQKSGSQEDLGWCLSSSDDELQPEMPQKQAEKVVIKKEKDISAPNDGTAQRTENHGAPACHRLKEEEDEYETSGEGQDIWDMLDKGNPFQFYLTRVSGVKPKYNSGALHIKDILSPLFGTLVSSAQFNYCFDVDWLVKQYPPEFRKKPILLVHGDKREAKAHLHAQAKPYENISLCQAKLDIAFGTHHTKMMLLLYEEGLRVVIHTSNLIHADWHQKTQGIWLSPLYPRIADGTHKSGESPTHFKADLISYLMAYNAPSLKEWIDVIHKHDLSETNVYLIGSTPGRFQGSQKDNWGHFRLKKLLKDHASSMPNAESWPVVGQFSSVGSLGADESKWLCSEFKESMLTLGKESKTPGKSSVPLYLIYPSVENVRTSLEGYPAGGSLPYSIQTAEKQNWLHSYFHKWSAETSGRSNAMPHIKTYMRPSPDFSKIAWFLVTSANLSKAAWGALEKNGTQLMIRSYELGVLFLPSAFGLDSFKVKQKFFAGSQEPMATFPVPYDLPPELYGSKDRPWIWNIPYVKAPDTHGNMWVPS
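E. coli-derived human Tdp1, 1 nM final. Cpd preinc 15 min RT; substrate 15 nM final, 5 min RT; AS bead mix 10 ug/ml final, 10 min RT. Signal loss = tyrosine-FITC cleavage. No-enzyme wells = max signal.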
RORg inh – ROR gamma (mouse) transcription inhibition. P51450. Drosophila S2 Gal4-RORgamma UAS-luciferase reporter, 20 h. Potency, µM (highest dose often 53.6 µM), hits mostly inhibitors. hit rate 5.4% among 310,000; also: nearly all actives have a fitted effect of over 60% in size
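In this cell-based reporter format, copper sulfate (700 uM final) drives Gal4–ROR gamma fusion expression from a metallothionein promoter in Drosophila Schneider cells; compounds preincubated 1 hr, reporter read after 20 hr at ambient temperature.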
Gal4-VP16 FLuc – inhibits Gal4-VP16 luciferase reporter, ROR gamma counter-screen | hit rate 3.5% among 310,000 | Drosophila S2 Gal4-VP16 UAS-luciferase, luminescence, 20 h | Potency, µM (top dose mostly 53.6 µM), most hits filed as inhibitors;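 also: Gal4-VP16 expression switched on by copper sulfate through the metallothionein promoter; nearly all actives have a fitted effect of over 50% in size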
Of the large screens only hits and unclear results are named; the others gave an inactive call. Calls follow the shape of the dose curve; as a rule, active = well fitted curve in the direction sought with a large enough effect; inconclusive = small, poorly fitted or top-dose-only effect, or another doubt; inactive = no such curve, though single readings can be large; an effect the other way counts as inactive or inconclusive.

COc1cccc(C2C(C)CCC3C(=O)N(C)C(C(C)C)C(=O)N32)c1 (stereo not given)	none (no result: DT40 TDP1 no CPT, TDP1 cell CPT)
O=C(CNCc1ccccc1)Nc1cccc(Cl)c1Cl	none (no result: TDP1 block)
c1ccc2c(c1)CCCC2NC1=NCCC1 (stereo not given)	none
O=C(NC(=S)Nc1cccc(Cl)c1N1CCCCC1)c1ccco1	DT40 TDP1 no CPT inconclusive, TDP1 cell CPT inconclusive, RORg inh 4µM, Gal4-VP16 FLuc 7.1µM
Cc1ccc2nc(N3CCN(C(=O)c4ccco4)CC3)c3nncn3c2c1	DT40 TDP1 no CPT 16µM, TDP1 cell CPT inconclusive
CC(=O)Nc1c(C)nn(-c2ccccc2)c1N1CCC(C(=O)NCc2ccccc2Cl)CC1	DT40 TDP1 no CPT inconclusive, TDP1 cell CPT inconclusive (no result: RORg inh, Gal4-VP16 FLuc)
O=C(c1ccc2c(=O)n(Cc3ccc4c(c3)OCO4)c(=O)[nH]c2c1)N1CCN(c2ccccc2)CC1	none
Cc1ccc(C)c(N2CCN(C(=O)C3CCN(C(=O)c4cc5sccc5n4C)CC3)CC2)c1	DT40 TDP1 no CPT 8.2µM, TDP1 cell CPT 9.2µM (no result: RORg inh, Gal4-VP16 FLuc)
Cc1ccc(-c2nc(CS(=O)CC(=O)N3CCN(c4cccc(Cl)c4)CC3)c(C)o2)cc1 (stereo not given)	DT40 TDP1 no CPT inconclusive, TDP1 cell CPT 16µM (no result: RORg inh, Gal4-VP16 FLuc)
O=C(O)COc1ccccc1/C=N/NC(=O)CSc1nnc(SCc2ccc(Cl)cc2)s1	none
CC(C)OC(=O)c1cccc(C(=O)OCc2ccco2)n1	DT40 TDP1 no CPT 21µM, TDP1 cell CPT inconclusive, Gal4-VP16 FLuc inconclusive
CCOc1ccccc1NC(=O)C(C)n1nnc2sc3c(c2c1=O)CCCC3 (stereo not given)	DT40 TDP1 no CPT 15µM, TDP1 cell CPT inconclusive (no result: RORg inh, Gal4-VP16 FLuc)
CC(=O)NC12CC3CC(C1)CC(C(=O)Nc1nc4ccc(F)cc4s1)(C3)C2	DT40 TDP1 no CPT 26µM, TDP1 cell CPT inconclusive
O=c1cc(C(F)(F)F)[nH]c2ccc(C(F)(F)F)cc12	DT40 TDP1 no CPT 0.73µM, TDP1 cell CPT 7.3µM, Gal4-VP16 FLuc inconclusive
Cc1cnc(=O)[nH]c1SCC(=O)Nc1nc2ccccc2s1	none (no result: RORg inh, Gal4-VP16 FLuc)
CN1C(C(=O)c2ccccc2)=C(N)c2ccccc2S1(=O)=O	none
CSc1cccc(NS(=O)(=O)c2ccc(C(C)=O)cc2)c1	DT40 TDP1 no CPT inconclusive, TDP1 cell CPT inconclusive, RORg inh inconclusive, Gal4-VP16 FLuc inconclusive
CCOC(=O)C1(CCc2ccccc2)CCN(Cc2cc(OC)c(OC)cc2OC)CC1	DT40 TDP1 no CPT 21µM, TDP1 cell CPT 21µM, RORg inh inconclusive (no result: TDP1 block)
Cc1cc(N2CCN(C(=O)Nc3ccc(F)cc3F)CC2)c2ccccc2n1	DT40 TDP1 no CPT inconclusive (no result: TDP1 block)
COc1ccc2[nH]cc(CCNc3ccnc(-c4ccccc4Cl)n3)c2c1	DT40 TDP1 no CPT 11.6µM, TDP1 cell CPT inconclusive (no result: TDP1 block)
O=C(CCC(=O)Nc1ccc(F)cc1)N/N=C/c1cccc(Br)c1	DT40 TDP1 no CPT inconclusive (no result: TDP1 block)
O=C(Cn1nc(Cl)nc1Cl)c1ccccc1	DT40 TDP1 no CPT 15µM, TDP1 cell CPT inconclusive (no result: TDP1 block)
COc1ccc2c(=O)c3c(=O)n(-c4ccccc4)c(-c4ccc(C)cc4)nc3oc2c1	DT40 TDP1 no CPT 18µM
N#Cc1nnn2c1nc(N)c1c(F)cccc12	none (no result: TDP1 block, RORg inh, Gal4-VP16 FLuc)
O=C(NC1CCCCC1)C(c1ccc(F)cc1)N(Cc1ccco1)C(=O)Cn1nnc2ccccc21 (stereo not given)	none
COc1cc(NC(=O)c2ccc(-c3nc(COc4ccccc4)c(C)o3)cc2)cc(OC)c1	DT40 TDP1 no CPT 10µM, TDP1 cell CPT 9.2µM (no result: RORg inh, Gal4-VP16 FLuc)
c1ccc(Cc2nnc(SCc3nc(-c4cccs4)no3)n2-c2ccccc2)cc1	DT40 TDP1 no CPT inconclusive, TDP1 cell CPT inconclusive (no result: RORg inh, Gal4-VP16 FLuc)
COc1ccc(/C(N)=N/OC(=O)c2c(-c3ccccc3Cl)noc2C)cc1OC	DT40 TDP1 no CPT inconclusive, TDP1 cell CPT 21µM, Gal4-VP16 FLuc 10µM
COc1ccc(NC(=O)Cn2c(=O)n(Cc3ccccc3)c(=O)c3sc4ccccc4c32)cc1	DT40 TDP1 no CPT 13µM (no result: RORg inh, Gal4-VP16 FLuc)
Cc1ccc(-n2ccc(=O)c(C(=O)Nc3ccc(S(=O)(=O)N4CCOCC4)cc3)n2)cc1	none
O=C(NCCCCNC(=O)c1ccco1)c1ccco1	none
COc1cc2c(cc1OC)C(c1ccc(N)cc1)=NNC(=O)C2	DT40 TDP1 no CPT 15µM, TDP1 cell CPT 21µM
CC(=O)NC(c1ccccc1)c1nc(-c2cncnc2)cs1 (stereo not given)	none (no result: TDP1 block, RORg inh, Gal4-VP16 FLuc)
NC(=O)CSc1nc2scc(-c3ccc(Cl)cc3)c2c(=O)n1Cc1ccccc1	DT40 TDP1 no CPT 8.2µM, TDP1 cell CPT 9.2µM
Cc1nc([N+](=O)[O-])c(Sc2nc3ccc([N+](=O)[O-])cc3[nH]2)n1Cc1ccccc1	DT40 TDP1 no CPT 8.2µM, TDP1 cell CPT 9.2µM, RORg inh 16µM, Gal4-VP16 FLuc inconclusive
CC(=O)Oc1cccc(/C=C2\C=C(c3ccc(C)cc3)OC2=O)c1	DT40 TDP1 no CPT inconclusive, TDP1 cell CPT 18µM
CCOC(=O)C1CCN(Cc2ccc(C(=O)OC)cc2)CC1	none
O=C(Cn1c(SCc2ccc(F)cc2)nc2cccnc21)Nc1ccccc1F	DT40 TDP1 no CPT 26µM, TDP1 cell CPT inconclusive (no result: RORg inh, Gal4-VP16 FLuc)
CC(C)(Oc1ccc(Cl)cc1)C(=O)NCC(c1cccs1)N1CCOCC1 (stereo not given)	DT40 TDP1 no CPT 18.4µM, TDP1 cell CPT inconclusive (no result: RORg inh, Gal4-VP16 FLuc)
O=C(O)CCC(=O)Nc1ccc2c(c1)Cc1cc(NC(=O)CCC(=O)O)ccc1-2	none (no result: TDP1 block)
Cc1[nH]n(-c2ccccc2)c(=O)c1N=O	DT40 TDP1 no CPT inconclusive
CC1CCCN(C(=O)c2cc3ccc4cccnc4c3[nH]2)C1 (stereo not given)	DT40 TDP1 no CPT inconclusive, TDP1 cell CPT inconclusive (no result: RORg inh, Gal4-VP16 FLuc)
O=C(/C=C/c1cccc([N+](=O)[O-])c1)Nc1cccc(NC(=O)c2ccco2)c1	DT40 TDP1 no CPT 16µM, TDP1 cell CPT inconclusive, RORg inh inconclusive
CC(C)CN(C(=O)CN(C)S(=O)(=O)c1ccc(Cl)cc1)C1CCS(=O)(=O)C1 (stereo not given)	none (no result: RORg inh, Gal4-VP16 FLuc)
CCCC(=O)NC(=S)Nc1cccc(Cl)c1N1CCCC1	DT40 TDP1 no CPT inconclusive, TDP1 cell CPT inconclusive, RORg inh 1.3µM, Gal4-VP16 FLuc 7.1µM
C=CCNC(=O)c1ccc(Cn2c(=S)[nH]c3cc4c(cc3c2=O)OCO4)cc1	TDP1 cell CPT inconclusive
O=C(NNc1c(Cl)cncc1Cl)c1sccc1Cl	DT40 TDP1 no CPT inconclusive
O=C(CSc1nnc(-c2cccnc2)n1-c1ccccc1)N1CCN(c2ccc(F)cc2)CC1	DT40 TDP1 no CPT 21µM, TDP1 cell CPT inconclusive
